Hit rate of the full screen: of about 310,000 compounds, about 18,000 (5.8%) were called active. A call without a number means that no potency is given here. Roughly 22% stayed inconclusive and do not appear here. Calls follow the shape of the dose curve; as a rule, active = well fitted inhibition curve with a large enough effect; inconclusive = small, poorly fitted or top-dose-only effect, or another doubt; inactive = no such curve, though single readings can be large or run the other way. This excerpt belongs to a sample that is enriched for actives.
Potency is read from the fitted curve at half-maximal effect.

The assay in a line: Primary qHTS for delayed death inhibitors of the malarial parasite plastid, 48 hour incubation. The note with it: P. falciparum luciferase growth in erythrocytes; series mostly up to 28.7 µM. In outline: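 In quantitative HTS format, infected erythrocytes bearing luciferase-reporter parasites were treated for a single generation at 37 C. Luminescence after adding detection reagent served as the growth measure.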
As for `O=C(CN(C(=O)CNC(=O)c1cccs1)c1cccc(F)c1)NC1CCCCC1`, the Potency entry is “inactive”. On the same count and under the same terms, to `Cc1cccc(NC(=O)COC(=O)CCc2ccccc2)c1C` belongs “inactive”; to `CC(=O)c1c(C)n(-c2ccc(C)cc2)c2ccc(O)cc12`, “inactive”; to `CCOC(=O)c1c(C)oc2ccc(OCC(=O)N(CC)CC)cc12`, “inactive”. For the compound `CC(=O)c1c(C)n(-c2ccc(N(C)C)cc2)c2ccc(OCC(N)=O)cc12`, the Potency was 11.7 µM (active). The same measure, in the same setting: to `O=C(Nc1ccccc1Cl)NC1(C(=O)N2CCOCC2)CCCCC1` belongs “inactive”; to `COc1ccc(CNC(=O)C(=O)N2CCC3(CC2)OCCN3S(=O)(=O)c2ccc(C)cc2)cc1`, “inactive”.

Turning to `CC1(C)O[C@H]2CC(=O)OCC23[C@H]2CC[C@@]4(C)[C@H](c5ccoc5)OC(=O)[C@H]5O[C@]54[C@]2(C)C(=O)C[C@@H]13` (some centres not stated), the Potency result is “inactive”. As for `O=C(NC1CCCCC1)c1ccc(-c2ccc(Cl)cc2)o1`, the Potency result is “inactive”.

On to `COC(=O)c1ccc(NCC(=O)N2CCCCCC2)cc1`, for which the Potency result was “inactive”. As to `O=C(Cn1ncc(N2CCCC2)c(Br)c1=O)c1ccc(Cl)cc1`, the Potency entry is “inactive”. On the same count and under the same terms, the value for `O=C(Cn1nc(CNc2ccc(Cl)cc2)[n+]2c1CCCCC2)c1ccc(Cl)cc1` was 1.04 µM (active). For `Cn1c(CCNS(=O)(=O)c2ccc(F)cc2)nnc1SCc1cccnc1`, the Potency result was “inactive”. The same measure, in the same setting: the value for `CC(C)c1ccc(S(=O)(=O)NC2CCCC2)cc1` was “inactive”; that for `O=c1[nH]c(/C=C\c2cccc(C(F)(F)F)c2)nc(O)c1[N+](=O)[O-]` was 9.28 µM (active).

Turning to `O=c1cc(O)c(-c2cccc(C(F)(F)F)c2)c(Cl)[nH]1`, the Potency result is “inactive”. As to `Cc1ccccc1/C=C\c1nc(O)c([N+](=O)[O-])c(=O)[nH]1`, the activity change, negative = inhibition was -10.1% [at 0.00184 µM] (inactive). Same read-out and setting: the value for `Cc1ccc(C)c(NC(=O)c2cc(-c3cc(C)cc(C)c3O)n[nH]2)c1` was -16% [at 0.00184 µM] (inactive). Turning to `CCOC(=O)c1c(N)n(Cc2ccccc2)c2nc3ccccc3nc12`, the Potency is 9.28 µM (active).

Take `CCC(=O)Nc1c(S(=O)(=O)c2ccccc2)c2nc3ccccc3nc2n1Cc1ccccc1`: the Potency entry was “inactive”. On to `COCC(C)OC(=O)c1c(N)n(CCCN2CCOCC2)c2nc3ccccc3nc12` (configuration not stated), for which the Potency entry was “inactive”. Same read-out and setting: the value for `Cc1c(C)c2ccc(OCC(=O)N3CCN(c4cccc(Cl)c4)CC3)cc2oc1=O` was “inactive”.

Turning to `CCc1ccc2c(c1)C1(NN=C(c3ccccc3)S1)C(=O)N2` (configuration not stated), the Potency was 3.7 µM (active). For `CCc1ccc2c(c1)C(c1ccc([N+](=O)[O-])cc1)=NNC(c1ccccc1)=N2`, the Potency entry is “inactive”. `O=C1Nc2ccccc2C12Nc1ccccc1S2` (configuration not stated): the Potency entry was “inactive”.

With `O=C(c1ccc(Br)o1)N1CCN(CCOc2ccccc2)CC1`, the Potency entry was “inactive”. Same read-out and setting: the value for `Cc1ccc(NS(=O)(=O)c2ccc(C(C)(C)C)cc2)cn1` was “inactive”.

The values above are taken from PubChem BioAssay AID504832 (National Center for Advancing Translational Sciences (NCATS), 2011).
